TDP1 cell noCPT = qHTS for Inhibitors of human tyrosyl-DNA phosphodiesterase 1 (TDP1): qHTS in cells in absence of CPT. DT40 Tdp1-/- hTDP1 cells, no CPT, ATP luminescence, 48 h. Potency, µM (top dose mostly 46.2 µM), usual class: inhibitors. hit rate 15% among 420,000; also: nearly all actives have a fitted effect of over 55% in size
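Compound effects on proliferation are scored in DT40 Tdp1-/-;hTDP1 cells in the absence of CPT. ATP levels (CellTiter-Glo luminescence) are recorded after a ≥48 hr, 37 °C incubation.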
TGFb inhibitor = blocks TGF-b signaling; Potency, µM (series often up to 46.1 µM), most hits filed as inhibitors; hit rate 1.2% among 410,000; HepG2 CAGA-GFP TGF-b/SMAD3 reporter, GFP fluorescence, 18 h; TGF-beta stimulated, 500 pg/mL final; also: nearly all actives have a fitted effect of over 65% in size
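GFP signal (ex488/em500-530) from TGF-beta-stimulated HEPG2 CAGA-GFP cells, 500 pg/mL final, 18 h at 37 degrees C in DMEM plus 1% FBS, normalized to unstimulated and DMSO-stimulated controls.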
HepG2 viability = kills HepG2 cells in TGF-b inhibitor counter-screen. HepG2 CAGA-GFP viability, ATP luminescence, 18 h. Potency, µM (highest dose often 46.1 µM), actives largely listed as cytotoxic. hit rate 0.76% among 410,000. AID 588856
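HepG2 CAGA-GFP cells (1000/well, DMEM with 1% FBS) received compound, then TGF-beta at 500 pg/mL final, and were incubated 18 hours at 37 degrees C. Viability was read by CellTiter-Glo luminescence. Media-only wells were set as complete cell-killing and DMSO as no toxicity.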
IL-1B inflam inh = inflammasome signaling inhibition, IL-1 beta readout; THP-1 LPS/ATP IL-1B secretion, AlphaLISA, 16 h; active compounds read low; activity change, % at 57.5 µM; hit rate 4.7% among 360,000; AID 743279; in the data active = activity change below about -50%; inconclusive = mostly about -30% to -49%
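Secreted IL-1B measured by AlphaLISA bead assay after 16 h compound exposure of THP-1 cells; compounds (final up to 57.5 uM) added 1 h before LPS (250 ng/mL) and ATP (1.25 mM) stimulation; lower signal means less secretion.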
TDP1 cell CPT = growth inhibition of DT40 Tdp1-/-;hTDP1 cells with camptothecin (screen for TDP1 inhibitors); Potency, µM (titrated, usually from 46.2 µM), usual class: inhibitors; hit rate 12% among 420,000; chicken DT40 Tdp1-/-;hTDP1 cells + 20 nM CPT, ATP luminescence, 48 h; also: nearly all actives have a fitted effect of over 55% in size
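Chicken DT40 Tdp1-/- cells complemented with human TDP1, 400 cells/well, exposed to compounds plus 20 nM camptothecin for at least 48 h at 37 C; viability read as ATP content by CellTiter-Glo luminescence.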
TDP1 block = TDP1 (human) enzyme inhibition; Q9NUW8; Potency, µM (highest dose often 130 µM), most hits filed as inhibitors; hit rate 0.28% among 350,000; recombinant TDP1, AlphaScreen DNA substrate cleavage; also: nearly all actives have a fitted effect of over 40% in size
Target sequence (Q9NUW8 whole entry, looked up): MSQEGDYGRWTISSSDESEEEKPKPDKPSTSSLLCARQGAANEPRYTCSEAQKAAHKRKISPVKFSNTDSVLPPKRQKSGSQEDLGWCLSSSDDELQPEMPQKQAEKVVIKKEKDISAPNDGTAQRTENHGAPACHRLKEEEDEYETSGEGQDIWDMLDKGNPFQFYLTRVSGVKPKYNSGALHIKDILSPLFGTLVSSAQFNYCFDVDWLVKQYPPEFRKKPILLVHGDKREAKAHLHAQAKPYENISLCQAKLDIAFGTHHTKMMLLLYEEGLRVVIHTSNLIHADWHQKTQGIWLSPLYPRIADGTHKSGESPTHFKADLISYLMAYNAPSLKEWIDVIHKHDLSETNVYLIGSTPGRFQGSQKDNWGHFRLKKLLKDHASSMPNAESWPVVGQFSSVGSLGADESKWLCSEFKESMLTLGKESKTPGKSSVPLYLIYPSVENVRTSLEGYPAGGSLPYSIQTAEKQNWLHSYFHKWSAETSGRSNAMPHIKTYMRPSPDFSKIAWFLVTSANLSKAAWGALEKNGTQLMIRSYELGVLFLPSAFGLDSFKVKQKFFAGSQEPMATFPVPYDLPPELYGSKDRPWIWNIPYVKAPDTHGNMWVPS
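Compounds were preincubated with Tdp1 (1 nM final) for 15 min at room temperature before substrate (15 nM final) started a 5 min reaction; beads (10 ug/ml final) were then added for 10 min before AlphaScreen detection.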
A number is an active result; - = inactive; ? = inconclusive; . = not tested or not shown; ! = not active in a repeat; [ ] = dose if it differs, or a comment. Most compounds without a hit are left out; they make up all but 18% or so of the library. Unless noted, calls follow the shape of the dose curve; as a rule, active = well fitted curve in the direction sought with a large enough effect; inconclusive = small, poorly fitted or top-dose-only effect, or another doubt; inactive = no such curve, though single readings can be large; an effect the other way counts as inactive or inconclusive.

SMILES	TDP1 cell noCPT	TGFb inhibitor	HepG2 viability	IL-1B inflam inh	TDP1 cell CPT	TDP1 block
CCc1ccc(C(=O)c2cn(CC(=O)Nc3ccc4c(c3)OCO4)c3ccc(CC)cc3c2=O)cc1	?	?	-	.	-	-
O=C(NCCCNC(=O)c1cnccn1)c1cccc(F)c1	-	-	-	-	-	.
COc1ccc(Cc2nn3c(-c4cc(OC)c(OC)c(OC)c4)nnc3s2)cc1	?	-	-	-	?	-
O=C1CCN(CCc2ccccc2)CCN1[C@H](CSc1ccc(Br)cc1)c1ccccc1	18µM	-	-	-	?	-
C=CCNC(=O)CSc1nc2sc3c(c2c(=O)n1CCCOC)CCC3	-	-	-	-	-	-
Cc1cc(F)ccc1-c1cc(C(=O)NCc2ccccc2)[nH]n1	?	-	-	-	26µM	.
CCOC(=O)c1oc2ccc(S(=O)(=O)N3CCOCC3)cc2c1C	-	-	-	-	-	-
CCOC(=O)c1cc(-c2ccccc2)n(CCC(=O)NCCc2ccc(C)cc2)c1C	8.2µM	?	-	.	15µM	-
Cc1ccc(CNC(=O)CCC2CCCN(Cc3cc4ccccc4o3)C2)o1 (configuration not stated)	?	?	-	-	?	.
CCCCn1c2c(c(=N)c3c1CCC3)CCC2	4.6µM	?	-	-	6.5µM	-
CC(C)(C)[C@@H]1COC(=O)[C@@H](NC(=O)OCC2c3ccccc3-c3ccccc32)C/C=C\C[C@@H](CC(=O)NCCO)C(=O)N1	12µM	-	-	-	18µM	?
CCCn1c(O)c(C=Nc2ccccc2)sc1=S	?	-	-	-	-	-
CCOc1ccc(C2CC=C(C(C)=O)CN2S(=O)(=O)c2ccc(C)cc2)cc1 (configuration not stated)	23.1µM	?	-	-	23.1µM	.
CC1CCN(Cc2c(O)ccc3c(=O)c(-c4nc5ccccc5s4)c(N)oc23)CC1	?	-	-	-	?	-
CCOC(=O)c1c(NC(=O)COc2ccc3ccc(=O)oc3c2)sc(C(=O)N(C)C)c1C	-	-	-	-	?	-
COC(=O)NC(c1ccccc1)C(C#N)C(=O)OC (configuration not stated)	.	.	.	.	.	-[21 µM]
Cc1cccc(NS(=O)(=O)c2ccc3nc(-c4ccccc4)[nH]c3c2)c1C	16µM	?	-	-	16µM	-
CCN(Cc1cc2cccc(C)c2[nH]c1=O)C(=O)c1ccccc1OC	23µM	-	-	-	?	-
COc1ccc(C(C(=O)NC2CCCC2)N(C(=O)c2snc(-c3ccc(F)cc3)c2N)c2ccc(OC)cc2)cc1 (configuration not stated)	3.66µM	-	-	-	8.2µM	-
O=C1c2ccccc2C(=O)C1(c1ccccc1)N1CCN(c2cccc(C(F)(F)F)c2)CC1	?	-	-	.	?	-
OC(c1cccnc1)c1nc(-c2ccc3c(c2)OCO3)cs1 (configuration not stated)	?	-	-	-	?	.
Cc1ccc(NCc2cccn2-c2nnc(N3CCC(C(=O)NC(C)C)CC3)s2)cc1	?	.	-	.	?	-
Cc1cc(C)c(NC(=O)CCN2CCN(Cc3ccccc3)CC2)c(C)c1	16µM	-	-	-	?	.
Cc1c(Cl)c(=O)oc2cc(OCC(=O)N3CCCC(C)C3)ccc12 (configuration not stated)	?	-	-	-	?	-
O=C1CC(c2cccc([N+](=O)[O-])c2)c2cc3c(cc2N1)CCC3 (configuration not stated)	25.9µM	?	-	-	18.4µM	-
SMILES	TDP1 cell noCPT	TGFb inhibitor	HepG2 viability	IL-1B inflam inh	TDP1 cell CPT	TDP1 block
CC1(C(=O)OCC(=O)NCCNC(=O)COC(=O)C2(C)CC2(Cl)Cl)CC1(Cl)Cl (configuration not stated)	16.4µM	-	-	-	?	-
Cc1cc(C(=O)OCC(=O)N(C)c2c(N)n(Cc3ccccc3)c(=O)[nH]c2=O)c(C)n1-c1ccccc1	-	-	-	-55	?	-
CN(C)S(=O)(=O)c1ccc(C(=O)OCC(=O)Nc2ccc3c(c2)OCO3)cc1	-	-	-	-	-	-
Cc1ccc(S(=O)(=O)/N=C2/C=C(Sc3ncn[nH]3)C(=O)c3ccccc32)cc1	0.366µM	1µM	2µM	-104.8	0.326µM	-
CC1C(=O)N(Cc2cn(CCC3OCCCO3)nn2)CCS(=O)(=O)N1Cc1ccc(-c2ccc(F)nc2)cc1 (configuration not stated)	13µM	-	-	-	?	.
Cc1cc(C)n(-c2ccc(NC(=O)C3CCCCN3C(=O)c3ccoc3)cc2)n1 (configuration not stated)	-	-	-	-	-	-
COc1cc2c(-c3ccccc3C)nc3c(c(C)nn3-c3ccccc3)c2cc1OC	?	-	-	.	23µM	-[12.3 µM]
COCCCNC(=O)C1CCC(=O)N(c2ccc3c(c2)OCO3)C1c1ccc(OC)cc1 (configuration not stated)	-	-	-	-	-	.
Cc1sc2nc(C(C)C)nc(SCC(=O)NC3CC3)c2c1C	16µM	-	-	-	16µM	-[0.0935 µM]
CC1=C(C(=O)Nc2ccccc2)C(c2ccccn2)n2nc(SCc3ccccc3)nc2N1 (configuration not stated)	?	-	-	.	5.2µM	-
CC(C)CN1C(=O)c2ccccc2C1c1nnnn1-c1ccc2c(c1)OCCO2 (configuration not stated)	-	.	.	-	-	.
COc1ccccc1-c1cc(C(F)(F)F)nc(S(=O)(=O)CCCC(=O)Nc2ccc(F)c(Cl)c2)n1	?	-	-	.	-	-
COc1ccc(/C=C/C(=O)c2ccc[nH]2)cc1OC	?	-	-	-63	-	-
COC(=O)c1ccc(OC(=O)c2ccc(OC)c(OC)c2)c(OC)c1	-	-	-	-	-	-
CC1(C(=O)NS(C)(=O)=O)CCN1C(=O)Cc1ccc(-c2ccccc2)cc1 (configuration not stated)	-	-	-	-	-	.
O=C(CN1CCOCC1)Nc1nc(-c2ccccc2)cs1	?	-	-	-	-	.
CCn1cc(C(=O)NCc2ccccc2Cl)c(=O)c2cc(S(=O)(=O)N3CCOCC3)ccc21	-	-	-	.	-	-
CCC1CN(CCNC(=O)c2ccccc2-n2cccn2)Cc2cc(OC)ccc2O1 (configuration not stated)	-	.	.	.	-[9.04 µM]	.
O=C(/C=C/c1ccc(OCc2ccccc2)c(OCc2ccccc2)c1)c1cccnc1	12µM	?	-	-95	?	-

Screens from PubChem.
